Screening results (PubChem)
Pf Dd2 growth: qHTS Primary assay for Inhibitors of Plasmodium falciparum Dd2 growth in vitro; Potency, µM (titrated, usually from 28.9 µM), actives largely listed as inhibitors; P. falciparum Dd2 growth, SYBR Green, 72 h; 4.3% of 120,000 active; active means well fitted inhibition curve with a large enough effect; further: nearly all actives have a fitted effect of over 65% in size
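Infected erythrocytes (Dd2, 0.3% parasitemia, 2.5% hematocrit final) are added to compound in RPMI-1640/Albumax II medium, grown 72 h at 37C in low oxygen, then lysed with saponin/Triton-X containing SYBR Green and read by fluorescence.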
A number is an active result; i = inactive; [ ] = another dose, or the depositor's remark. The sample as a whole holds a higher share of hits than the screen did.

SMILES	Pf Dd2 growth
COc1ccc(NC(=O)C2CCN(C(=O)c3ncn4c3COC(c3ccccc3)C4)CC2)cc1 (stereo not given)	i
CCc1noc(-c2cn(C3CCN(C(=O)c4ccc(OC)cc4)CC3)nn2)n1	i
Cc1ncccc1C(=O)N1CCCN(Cc2ccncc2)C(c2ccccc2)CC(=O)NCC1 (stereo not given)	11µM
CCn1ccc2c(CN3CCC4(CCCN(CCOC)C4=O)C3)cccc21 (stereo not given)	i
Cc1cccc(-c2nn3c(=O)cc(CN4CCN(C(=O)c5ccccc5Br)CC4)nc3s2)c1	i
CC(C)CCN1CCC2(CC1)CN[S+](=O)([O-])c1ccccc1N2	i
CCCc1nnc(NC(=O)C2CC(=O)N(c3n[nH]c4ccccc34)C2)s1 (stereo not given)	i
CCCN(CCC)CCCNC(=O)c1cc2c(=O)n(C)c3ccccc3c2s1	10µM
COC(=O)[C@@H]1Cc2c([nH]c3ccccc23)[C@H]2C[C@H](NC[C@H]3CCCO3)C[C@@H](c3ccccc3F)N21	i
CCn1cc2nc(SCc3ccccc3)n(Cc3ccc(C)cc3)c(=O)c2n1	i
Cn1ccnc1-c1ccc(N2CCCC(CO)(Cc3cccc(Cl)c3)C2)nn1 (stereo not given)	5.01µM
O=C(CCc1ccccc1)N1CC[C@H]2COC(=O)N2c2cc(F)ccc2C1	i
COc1ccc([C@@H](NC(=O)c2ccc3ncsc3c2)C2CC(O)C2)cn1 (stereo not given in full)	i
O=C1NCCCN1C1CCN(Cc2cccc(C(F)(F)F)c2)CC1	i
COc1ccc(CN2CCN3C(=O)N(Cc4ccc(OC)cc4)C[C@H]3C2)cc1	i
O=C(Cc1ccccc1Cl)N1CCN(c2cc(-c3cccs3)[nH]n2)CC1	i
CC1=C[C@@H](CNS(=O)(=O)c2cccc(C#N)c2)[C@H](C(C)C)C[C@H]1CC(=O)Nc1ccccn1	i
O=C(NC(=O)c1ccc(F)cc1)Nc1ccc(-c2cc(C(F)(F)F)nn2-c2ccccc2)cc1	i
COc1cccc(NC(=O)c2ccc(-c3nnc4ccc(NC(=O)C5CCC5)cn34)cc2)c1	0.28µM
CC1(CCCCc2ccccc2)COc2ccc(C(=O)NC3CC3)cc2N1 (stereo not given)	i
COc1ccc(-c2nc(C(C)C)nc3c2CCN(C(=O)N(C)C)CC3)cc1	i
COc1ccccc1C(=O)N1CCCN(Cc2ccc3c(c2)OCO3)c2ccccc21	i
CCOC(=O)c1[nH]c(C)c(CCC(=O)NCc2cccc(Cl)c2)c1C	i
O=C1NCCCCCCN(S(=O)(=O)c2ccccc2)[C@H]2CCC[C@@H]12	i
COc1ccc(C)cc1NC(=O)c1ccc2c(Cl)c3c(nc2c1)CCC3	i
SMILES	Pf Dd2 growth
COc1ccc(C(=O)Nc2ccc3nc(N4CCCCC4)cc(C)c3c2)c(OC)c1	i
COc1ccccc1/C=C/CN1CCCC(CNC(=O)COc2ccccc2OC)C1 (stereo not given)	7.9µM
O=C(Nc1ccc(F)cc1)Nc1csc2c1CCCC2	10µM
COc1ccc(-c2nc3c(c(SCC(=O)Nc4ccccc4OC)n2)Cc2cccc(C)c2O3)cc1	11µM
O=C(CN1Cc2nc(OCc3ccc(F)cc3)ccc2OCC1=O)N1CCCC1	i
COc1ccc(OC)c(CNC(=O)c2c(C)sc3ccn(C)c(=O)c23)c1	i
CCc1ccccc1NC(=O)Cn1c(SCc2ccc(F)cc2)nc2ccncc21	i
CS(=O)(=O)NC[C@H]1C[C@@H]2CCN1C[C@@H]2CN1C[C@@H]2C[C@H](C1)c1cccc(=O)n1C2	i
Cc1cc(C(=O)N2CCN(c3ccccc3)CC2)c2c(C)nn(-c3cccc(F)c3)c2n1	i
COc1cc(OC)cc(C(=O)N2CCN(c3cc(-c4ccc(Cl)cc4)[nH]n3)CC2)c1	i
COc1ccccc1-c1cc(Nc2ccc(N3CCOCC3)cc2)c2onc(C)c2n1	i
COc1ccc(NC(=O)/C=C\C(=O)N(c2ccc(C(C)C)cc2)C(C(=O)NCc2ccco2)c2ccc(C)cc2)cc1 (stereo not given)	10µM
O=C1NCCCCCCN(C(=O)CN2CCCC2=O)[C@H]2C[C@H](c3nc(Cc4ccccc4)no3)C[C@@H]12	i
CCc1cccc(NC(=O)N2CCC(n3cnnc3C3CC3)C2)c1 (stereo not given)	i
CN(C)CCNC(=O)C[C@@H]1O[C@H](CNS(=O)(=O)c2ccc(Cl)cc2)[C@@H](O)[C@H]1O	i
O=C(c1ccccn1)N1CCC(c2cc(-c3ccc(F)cc3)n[nH]2)CC1	i[5.79 µM]
FC(F)(F)Oc1ccc(-c2cnc([C@@H]3COCCN3Cc3ccncc3)[nH]2)cc1	i
CC(C)CNC(=O)N1CCC2(CC1)CC(N(C(=O)c1ccccc1)C1CC1)CCO2 (stereo not given)	i
Cc1cccc(C(=O)N2CCCCCNC(=O)CC2c2ccccc2)c1 (stereo not given)	i
O=C(NCCOc1ccccc1)c1cnc2n1CCN(Cc1ccncc1Cl)CC2	i
Cc1ccc(C)c(NC(=O)N2CC=C(c3c[nH]c4ccccc34)CC2)c1	4µM
